# Compounds with a hit are over-represented: about 19% of the library has one in this group of screens.
# KB-3-1 tox = kills parental KB-3-1 adenocarcinoma cells. 400,000 tested, 1.4% active. Potency, µM (doses to about 46.1 µM), usual class: cytotoxic. KB-3-1 viability, CellTiter-Glo ATP luminescence, 72 h; further: nearly all actives have a fitted effect of over 60% in size
#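 Here the drug-naive KB-3-1 line serves as comparator for MDR sub-line selectivity; cells received compound titrations, 72 h at 37 °C, then CellTiter-Glo readout.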
# DT40 TDP1 no CPT = qHTS for Inhibitors of human tyrosyl-DNA phosphodiesterase 1 (TDP1): qHTS in cells in absence of CPT; AID 686978, 2013; 420,000 tested, 15% active; Potency, µM (series often up to 46.2 µM), without a hit: at the highest dose activity change, negative = growth inhibition, most hits filed as inhibitors; DT40 Tdp1-/- hTDP1 cells, no CPT, ATP luminescence, 48 h; further: nearly all actives have a fitted effect of over 55% in size
#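 Stably hTDP1-transfected Tdp1-null chicken DT40 cells were treated with library compounds minus camptothecin and grown for at least 48 hr at 37 °C, after which cellular ATP was quantified by luminescence.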
# KB-V1 cytotox = kills drug-selected multidrug resistant KB-V1 cells. AID 1347076. KB-V1 MDR cells viability, CellTiter-Glo, 72 h. 400,000 tested, 3.4% active. Potency, µM (top dose mostly 46.1 µM), usual class: cytotoxic; further: nearly all actives have a fitted effect of over 60% in size
#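 Luminescent ATP read-out (CellTiter-Glo, 10 min) measures survival of drug-selected KB-V1 MDR cells after 72 h, 37 degrees C compound exposure. Medium: phenol-red-free DMEM, 10% FBS. Values from fitted concentration-response curves.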
# HT1080NT lethal = kills 2HG-producing HT-1080-NT fibrosarcoma cells; Potency, µM (highest dose often 46.1 µM), inactives show at the top dose activity, negative = less viability, hits mostly cytotoxic; AID 686970; HT-1080-NT fibrosarcoma viability, CellTiter-Glo ATP luminescence, 48 h; 360,000 tested, 1.6% active;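 further: NT is the 2HG producing partner of a matched IDH1 knockdown line; 0% = DMSO-treated cells and -100% = media-only wells without cells; nearly all actives have a fitted effect of over 55% in size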
#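 Viability by CellTiter-Glo luminescence after 48 h compound exposure at 37C of HT-1080-NT cells (750/well, RPMI, 5% FBS). % activity scaled between DMSO wells and medium-only wells, then curve-fitted and categorized by curve class.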
# DT40 TDP1 CPT = growth inhibition of DT40 Tdp1-/-;hTDP1 cells with camptothecin (screen for TDP1 inhibitors). AID 686979. Potency, µM (titrated, usually from 46.2 µM), for inactives: at the top dose activity change, negative = growth inhibition, usual class: inhibitors. chicken DT40 Tdp1-/-;hTDP1 cells + 20 nM CPT, ATP luminescence, 48 h. 420,000 tested, 12% active; further: nearly all actives have a fitted effect of over 55% in size
#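 Cell growth measured by CellTiter-Glo luminescence after a minimum 48 h, 37 C compound exposure with 20 nM CPT in Tdp1-knockout DT40 cells stably expressing hTDP1, seeded 400/well; qHTS titration format.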
# HT1080 IDH1KD tx = HT-1080 IDH1 knockdown cell toxicity (counter line) | HT-1080 IDH1 knockdown viability, ATP luminescence, 48 h | Potency, µM (highest dose often 46.1 µM), inactives show at the top dose activity, negative = toxicity, usual class: cytotoxic | 360,000 tested, 2% active;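 further: 0% = DMSO wells and -100% = cell-free medium wells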
#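 Cytotoxicity counter-line: IDH1KD HT-1080, 48 h, CellTiter-Glo. Curves classed by r2, magnitude and activity.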
# * marks the source's active call; other numbers are inactive results; i = inactive; ? = inconclusive; . = no result shown; ! = not confirmed by another sample; [ ] = another dose, or the depositor's remark. The call rests on the fitted dose curve; in most records, active means well fitted curve in the direction sought with a large enough effect; inconclusive means small, poorly fitted or top-dose-only effect, or another doubt; inactive means no such curve, though single readings can be large; an effect the other way counts as inactive or inconclusive. Unless noted, on the % scale 0 is the no-effect control and ±100 the full control effect; potency means the concentration at half of the fitted maximal effect.
SMILES,KB-3-1 tox,DT40 TDP1 no CPT,KB-V1 cytotox,HT1080NT lethal,DT40 TDP1 CPT,HT1080 IDH1KD tx
COc1ccc(/C=C2/CCc3ccccc3C2=O)cc1OC,i,?,?,7%,?,-13%
Cc1cc([N+](=O)[O-])nn1CCCC(=O)N1CCN(c2ccc(F)cc2)CC1,i,?,18µM*,-5%,-30%,1%
O=C(O)C(CC1CCCCC1)N1CCS(=O)(=O)CC1 (centres undefined),i,-11%,i,0%,-3%,12%
COc1ccccc1CNc1nc(-c2ccoc2)nc2ccccc12,.,26µM*,.,.,15µM*,.
Cc1cc([N+](=O)[O-])nn1CCCC(=O)Nc1cc(Oc2ccc(F)cc2)cc([N+](=O)[O-])c1,i,?,5.8µM*,12%,?,15%
Cc1cccc(N(C)Cc2nnc(-c3cccc(Br)c3)o2)c1,i,?,i,1%,?,7%
CCCCNc1c(-c2cccc(-c3cc(C(C)=O)cs3)c2)nc2cc(C)ccn12,?,?,i,?,?,-53%
CCOc1ccccc1-c1cc(C(=O)N/N=C/c2cccnc2)c2ccccc2n1,i,1.5µM*,i,-26%,?,-18%
Cc1cc(C(=O)N2CCN(c3cccc(C)c3C)CC2)c2c(C)nn(-c3ccccc3)c2n1,?,7.3µM*,i,.,?,.
O=C(CSc1ccccc1C(=O)O)Nc1ccc2c(c1)OCO2,i,28%,?,0%,-5%,2%
O=C(c1cc2nc(-c3ccccc3)cc(C(F)(F)F)n2n1)N1CCCC1,i,3%,i,-1%,-18%,2%
C=C1CCC[C@]2(C)C[C@H]3OC(=O)C(CNC(C)CCCC(C)C)[C@H]3CC12 (some centres undefined),i,21µM*,?,?,?,?
O=C(Nc1cccc(-c2nc3ccccc3[nH]2)c1)c1cccc(NC(=O)c2ccco2)c1,?,18µM*,i,?,16µM*,?
CCOC(=O)C1CCN(S(=O)(=O)c2c[nH]c(=O)[nH]c2=O)CC1,i,5%,?,20%,-13%,-2%
COC(=O)c1cc(OC)c(OC)cc1NCC(=O)Nc1ccc(OC)c(OC)c1,i,13µM*,?,1%,21µM*,0%
O=C1/C(=N\S(=O)(=O)c2cccs2)C([n+]2ccccc2)=C([O-])c2ccccc21,6.5µM*,2.3µM*,i,?,2.3µM*,0%
O=C(C1=C(O)C(=O)N(c2nc3ccc(Cl)cc3s2)C1c1ccco1)c1ccco1 (centres undefined),i,2.3µM*,?,-2%,?,-6%
Cc1ccsc1CN(C(=O)c1ccc(Br)cc1)C1CCS(=O)(=O)C1 (centres undefined),.,-18%,.,.,-19%,.
CCCCCc1ccc(-c2cn(Cc3ccc(C(=O)c4ccccc4)cc3)nn2)cc1,7.3µM*!,4.1µM*,7.3µM*!,-3%,3.3µM*,-9%
COc1ccccc1CNc1nc(-c2ccccc2CN(C)C)nc2ccccc12,.,6.5µM*,.,.,12µM*,.
Cc1ccccc1NC(=S)NCc1ccc(Cl)cc1,i,15µM*,?,-1%,?,-1%
Cc1ccccc1C1(CC(=O)N2CCCCC2c2cccnc2)CC(=O)N(C2CCCC2)C1=O (centres undefined),.,?,.,.,-4%[9.04 µM],.
CC1(C)CC2CC(C)(CN2S(=O)(=O)c2ccc(C(=O)Nc3cc(S(=O)(=O)N4CCOCC4)ccc3Cl)cc2)C1 (centres undefined),i,2.9µM*,?,11%,3.3µM*,0%
CC(=O)Nc1nc(-c2ccc3c(c2)CCN3S(C)(=O)=O)cs1,i,?,i,-1%,-20%,-3%
COCc1nnc(NC(=O)CCS(=O)(=O)c2ccccc2)s1,i,16µM*,i,?,10µM*,?
O=C(c1ccc(-c2ccccc2)cc1)N1CCC2CC1c1cc(-c3ccc4c(c3)OCO4)ccc12 (centres undefined),i,?,i,6%,?,4%
CCc1ccc(S(=O)(=O)c2nnn3c2nc(NCc2cccc(OC)c2)c2cc(Cl)ccc23)cc1,i,?,i,.,?,.
CCc1nc2c(OCCn3cccc3)cccn2c1N(C)C(=O)CC(C)C,i,?,i,?,-24%,0%
COC(=O)c1ccc(NC(=O)Nc2ccc(F)cc2)cc1,i,13µM*,i,-20%,18µM*,-26%
CCN(c1ccccc1)S(=O)(=O)c1cccc(C(=O)Nc2cccc(C)n2)c1,i,21µM*,?,-16%,23µM*,-10%
